Laboratory results as given in the supplement of paper PMC10849652.
Of roughly 7,900 targets only a part is listed; those with a hit were picked by preference. About 0.6% of all pairs of compound and target were hits. Values without a mark were called inactive.

The targets below were run with C1=CC2=C(C=CC(=C2)/C=C\3/C(=O)NC(=NCC4=CC=CS4)S3)N=C1 (assay: log2 fold change, soluble protein after heating vs DMSO (PISA); higher = thermal stabilisation; K562 cells, 10 uM, 30 min; active = over 0.2 and 3.5 SD of the protein, either way, in both replicates (recomputed)).
Summary of the method: (§1)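 Soluble protein was defined as the supernatant after 21,000xg for 90 min. It came from K562 cells at 2×10^6 cells/mL given 10 μM compound for 30 min, heated in aliquots for 3 min across 48°C-58°C, pooled, and extracted in PBS with 0.5% NP-40 at 4°C, and was quantified by TMTpro 16plex LC-MS/MS with equalised channel sums. Thermal stability against control samples, from duplicates, is reported as log2 fold change.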

Sequence of UniProt P43361 (P43361 whole entry, looked up): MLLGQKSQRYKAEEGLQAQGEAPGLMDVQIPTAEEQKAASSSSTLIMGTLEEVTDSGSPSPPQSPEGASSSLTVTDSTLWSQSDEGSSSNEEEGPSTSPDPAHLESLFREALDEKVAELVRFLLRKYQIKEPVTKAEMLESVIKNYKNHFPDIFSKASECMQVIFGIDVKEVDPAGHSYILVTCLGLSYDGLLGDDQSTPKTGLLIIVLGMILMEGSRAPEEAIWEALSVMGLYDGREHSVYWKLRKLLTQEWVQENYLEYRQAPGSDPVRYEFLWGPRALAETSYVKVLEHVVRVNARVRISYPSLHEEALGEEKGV
Sequence of UniProt Q71SY5 (Q71SY5 whole entry, looked up): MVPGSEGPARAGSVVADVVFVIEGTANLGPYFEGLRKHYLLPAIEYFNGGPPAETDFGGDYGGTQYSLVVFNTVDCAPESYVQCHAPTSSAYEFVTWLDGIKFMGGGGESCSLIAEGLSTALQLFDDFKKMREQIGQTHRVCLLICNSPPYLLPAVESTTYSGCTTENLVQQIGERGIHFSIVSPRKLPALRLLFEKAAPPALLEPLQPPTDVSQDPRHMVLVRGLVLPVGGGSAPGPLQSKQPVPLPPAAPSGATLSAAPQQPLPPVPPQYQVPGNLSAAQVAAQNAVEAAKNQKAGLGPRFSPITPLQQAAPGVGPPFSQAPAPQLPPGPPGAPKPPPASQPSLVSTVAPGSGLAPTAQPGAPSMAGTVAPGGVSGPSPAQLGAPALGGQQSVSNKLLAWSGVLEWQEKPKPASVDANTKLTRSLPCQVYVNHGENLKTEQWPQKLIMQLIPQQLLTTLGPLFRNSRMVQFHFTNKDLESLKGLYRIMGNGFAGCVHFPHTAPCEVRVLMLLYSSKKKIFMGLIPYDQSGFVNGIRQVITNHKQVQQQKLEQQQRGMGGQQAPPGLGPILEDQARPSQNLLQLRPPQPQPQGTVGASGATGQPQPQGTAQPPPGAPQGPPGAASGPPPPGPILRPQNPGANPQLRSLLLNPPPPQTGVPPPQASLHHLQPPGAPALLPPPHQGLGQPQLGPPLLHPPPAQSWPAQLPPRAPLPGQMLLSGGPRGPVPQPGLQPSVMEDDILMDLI
Sequence of UniProt O43934 (O43934 whole entry, looked up): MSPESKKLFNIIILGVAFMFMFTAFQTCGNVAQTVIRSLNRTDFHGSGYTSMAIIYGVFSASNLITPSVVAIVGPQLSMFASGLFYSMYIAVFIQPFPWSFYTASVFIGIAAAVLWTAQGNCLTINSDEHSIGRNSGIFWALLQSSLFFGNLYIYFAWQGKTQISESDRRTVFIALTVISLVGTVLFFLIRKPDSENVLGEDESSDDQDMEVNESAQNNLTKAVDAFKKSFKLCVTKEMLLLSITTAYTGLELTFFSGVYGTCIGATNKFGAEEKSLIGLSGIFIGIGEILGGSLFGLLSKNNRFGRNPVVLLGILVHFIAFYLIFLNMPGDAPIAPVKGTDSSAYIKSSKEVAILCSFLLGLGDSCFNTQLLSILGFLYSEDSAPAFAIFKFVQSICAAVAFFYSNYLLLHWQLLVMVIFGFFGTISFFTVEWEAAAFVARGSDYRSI
Sequence of UniProt Q16539 (Q16539 whole entry, looked up): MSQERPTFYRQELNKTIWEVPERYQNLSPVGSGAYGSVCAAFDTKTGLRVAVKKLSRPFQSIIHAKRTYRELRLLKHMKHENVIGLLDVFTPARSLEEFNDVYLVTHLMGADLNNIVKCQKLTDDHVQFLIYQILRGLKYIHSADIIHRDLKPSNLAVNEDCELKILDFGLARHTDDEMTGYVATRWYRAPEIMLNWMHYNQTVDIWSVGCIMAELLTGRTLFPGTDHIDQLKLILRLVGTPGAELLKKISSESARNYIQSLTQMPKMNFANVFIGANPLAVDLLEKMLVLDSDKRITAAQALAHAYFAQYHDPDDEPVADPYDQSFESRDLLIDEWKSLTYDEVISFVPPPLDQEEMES
Sequence of UniProt P55082 (P55082 whole entry, looked up): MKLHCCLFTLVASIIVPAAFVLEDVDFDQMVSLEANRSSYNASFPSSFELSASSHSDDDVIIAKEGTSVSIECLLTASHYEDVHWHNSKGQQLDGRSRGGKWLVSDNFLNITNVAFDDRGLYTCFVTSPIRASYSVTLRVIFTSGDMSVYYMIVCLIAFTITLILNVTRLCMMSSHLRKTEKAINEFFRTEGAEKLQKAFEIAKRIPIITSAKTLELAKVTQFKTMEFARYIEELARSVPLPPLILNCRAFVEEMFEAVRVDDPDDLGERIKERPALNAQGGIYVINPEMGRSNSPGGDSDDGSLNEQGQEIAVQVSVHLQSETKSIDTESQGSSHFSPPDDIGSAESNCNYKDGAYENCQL
Sequence of UniProt P24592 (P24592 whole entry, looked up): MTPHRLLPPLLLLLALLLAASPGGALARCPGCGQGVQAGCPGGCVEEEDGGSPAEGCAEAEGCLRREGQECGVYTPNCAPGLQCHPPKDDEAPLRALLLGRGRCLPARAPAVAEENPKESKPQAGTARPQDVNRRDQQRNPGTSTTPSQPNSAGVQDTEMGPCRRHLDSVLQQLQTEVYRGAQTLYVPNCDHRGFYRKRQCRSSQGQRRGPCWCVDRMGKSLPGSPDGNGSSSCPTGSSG
Sequence of UniProt Q13163 (Q13163 whole entry, looked up): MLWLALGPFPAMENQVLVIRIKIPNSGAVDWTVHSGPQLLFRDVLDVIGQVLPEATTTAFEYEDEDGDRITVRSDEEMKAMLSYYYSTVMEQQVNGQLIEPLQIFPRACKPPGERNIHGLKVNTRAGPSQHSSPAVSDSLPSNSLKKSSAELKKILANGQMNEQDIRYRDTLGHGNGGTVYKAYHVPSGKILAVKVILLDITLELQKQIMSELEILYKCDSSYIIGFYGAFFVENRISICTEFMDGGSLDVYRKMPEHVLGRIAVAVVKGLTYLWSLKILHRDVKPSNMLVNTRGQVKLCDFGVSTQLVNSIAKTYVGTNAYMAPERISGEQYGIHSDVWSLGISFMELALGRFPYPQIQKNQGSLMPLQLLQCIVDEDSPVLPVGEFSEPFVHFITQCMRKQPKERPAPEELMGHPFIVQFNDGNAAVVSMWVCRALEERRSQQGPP
Sequence of UniProt Q9Y573 (Q9Y573 whole entry, looked up): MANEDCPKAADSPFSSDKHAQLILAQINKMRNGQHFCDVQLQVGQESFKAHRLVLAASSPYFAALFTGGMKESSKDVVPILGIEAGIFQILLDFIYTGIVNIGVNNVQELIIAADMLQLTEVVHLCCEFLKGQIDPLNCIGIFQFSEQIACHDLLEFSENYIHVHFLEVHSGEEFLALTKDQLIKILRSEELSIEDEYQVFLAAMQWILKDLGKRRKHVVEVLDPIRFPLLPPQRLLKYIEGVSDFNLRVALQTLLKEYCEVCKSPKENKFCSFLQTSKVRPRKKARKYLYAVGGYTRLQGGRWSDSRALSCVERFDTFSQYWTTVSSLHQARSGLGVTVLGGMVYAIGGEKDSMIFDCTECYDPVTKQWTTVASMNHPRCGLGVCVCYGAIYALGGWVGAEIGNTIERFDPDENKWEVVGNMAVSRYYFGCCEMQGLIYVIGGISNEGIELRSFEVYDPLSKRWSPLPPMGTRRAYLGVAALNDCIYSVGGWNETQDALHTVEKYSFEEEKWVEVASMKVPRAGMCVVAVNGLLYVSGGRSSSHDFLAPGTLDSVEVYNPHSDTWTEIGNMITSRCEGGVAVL
Sequence of UniProt Q9C099 (Q9C099 whole entry, looked up): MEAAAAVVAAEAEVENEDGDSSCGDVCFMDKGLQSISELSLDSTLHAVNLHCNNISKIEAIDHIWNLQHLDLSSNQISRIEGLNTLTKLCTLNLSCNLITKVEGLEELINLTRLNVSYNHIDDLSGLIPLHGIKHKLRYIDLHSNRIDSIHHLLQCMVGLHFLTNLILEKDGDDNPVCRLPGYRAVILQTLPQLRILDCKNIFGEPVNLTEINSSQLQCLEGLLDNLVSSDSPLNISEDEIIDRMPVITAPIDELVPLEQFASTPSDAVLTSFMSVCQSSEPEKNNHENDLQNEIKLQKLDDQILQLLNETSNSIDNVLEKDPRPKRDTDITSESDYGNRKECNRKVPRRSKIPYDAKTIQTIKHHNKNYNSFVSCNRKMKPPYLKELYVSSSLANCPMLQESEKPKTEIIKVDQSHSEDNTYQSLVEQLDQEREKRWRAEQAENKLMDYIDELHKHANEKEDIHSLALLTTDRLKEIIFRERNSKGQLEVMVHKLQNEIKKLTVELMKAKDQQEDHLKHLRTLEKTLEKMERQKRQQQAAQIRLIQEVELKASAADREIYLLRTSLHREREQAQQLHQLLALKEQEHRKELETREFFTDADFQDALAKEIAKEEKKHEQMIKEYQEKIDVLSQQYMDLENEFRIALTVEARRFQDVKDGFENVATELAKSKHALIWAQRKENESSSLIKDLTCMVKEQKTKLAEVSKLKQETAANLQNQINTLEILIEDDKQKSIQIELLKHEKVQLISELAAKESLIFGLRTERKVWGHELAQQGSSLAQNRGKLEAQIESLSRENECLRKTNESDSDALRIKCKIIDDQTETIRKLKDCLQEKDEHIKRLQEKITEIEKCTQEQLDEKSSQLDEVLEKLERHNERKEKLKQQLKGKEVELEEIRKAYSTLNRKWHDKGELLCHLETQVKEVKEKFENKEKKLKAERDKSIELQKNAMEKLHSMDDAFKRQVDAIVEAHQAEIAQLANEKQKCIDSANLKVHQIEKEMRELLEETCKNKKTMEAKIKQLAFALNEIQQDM
Sequence of UniProt P17936 (P17936 whole entry, looked up): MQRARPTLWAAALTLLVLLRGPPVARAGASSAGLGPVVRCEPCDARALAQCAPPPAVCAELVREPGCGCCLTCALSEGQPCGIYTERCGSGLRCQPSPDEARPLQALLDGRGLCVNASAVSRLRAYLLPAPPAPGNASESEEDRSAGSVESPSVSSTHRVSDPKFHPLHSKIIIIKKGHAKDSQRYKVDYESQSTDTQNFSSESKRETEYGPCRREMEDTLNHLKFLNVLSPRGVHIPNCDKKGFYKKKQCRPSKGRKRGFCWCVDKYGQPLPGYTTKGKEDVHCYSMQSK

Target	log2 fold change
MGRN1 isoform 2 (UniProt O60291)	-0.544 (active)
IGFBP3 isoform 2 (UniProt P17936)	0.049
MED25 isoform 3 (UniProt Q71SY5)	0.048
MFSD11 (UniProt O43934)	0.047
MED29 (UniProt Q9NX70)	-0.089
KIZ (UniProt Q2M2Z5)	0.077
MAPRE3 isoform 2 (UniProt Q9UPY8)	-0.18
MFAP3 (UniProt P55082)	0.029
IGFBP6 (UniProt P24592)	0.057
LRRCC1 (UniProt Q9C099)	0.088
MAPK7 (UniProt Q13164)	0
MAGEA8 (UniProt P43361)	-0.04
MAPK14 (UniProt Q16539)	-0.054
IPP (UniProt Q9Y573)	0.083
KIF13A isoform 4 (UniProt Q9H1H9)	0.161
MFSD12 isoform 3 (UniProt Q6NUT3)	-0.035
MAP2K5 (UniProt Q13163)	0.277

Each target was assayed with C1=CC2=NC=CN=C2C=C1/C=C/3\C(=O)NC(=O)S3 in the same assay as above.
Summary of the method: as §1

Target	log2 fold change
MGRN1 isoform 2 (UniProt O60291)	0.004
ILF3 (UniProt Q12906)	0.128
MED25 isoform 3 (UniProt Q71SY5)	-0.031
MFSD11 (UniProt O43934)	0.043
IKZF1 isoform 2 (UniProt Q13422)	0.046
LOX (UniProt P28300)	0.038
LAPTM4B (UniProt Q86VI4)	0.093
MCM10 (UniProt Q7L590)	-0.054
LDLRAP1 (UniProt Q5SW96)	0.199
MCOLN3 (UniProt Q8TDD5)	0.112
JAK3 (UniProt P52333)	0.021
MFAP3 (UniProt P55082)	-0.106
MAP4K2 (UniProt Q12851)	-0.122
MARCHF3 (UniProt Q86UD3)	-0.073
MAGEA8 (UniProt P43361)	0.132
MAPK14 (UniProt Q16539)	0.001
KCNK5 (UniProt O95279)	0.095
IPP (UniProt Q9Y573)	-0.17
LRFN1 (UniProt Q9P244)	0.004

These targets were tested with C1=CC=C(C=C1)C2=NC(=C(N2)C3=CC=NC=C3)C4=CC(=C(C=C4)Cl)O in the same assay as above.
Summary of the method: as §1

Target	log2 fold change
MGRN1 isoform 2 (UniProt O60291)	-0.095
MAML1 (UniProt Q92585)	-0.004
MED25 isoform 3 (UniProt Q71SY5)	0.062
IKZF1 isoform 2 (UniProt Q13422)	0.047
MAPK11 (UniProt Q15759)	0.744
LDLRAP1 (UniProt Q5SW96)	-0.118
MCOLN3 (UniProt Q8TDD5)	-0.049
JAK3 (UniProt P52333)	-0.207
KIZ (UniProt Q2M2Z5)	0.103
KIF21A (UniProt H0YI78)	0.1
IGFBP6 (UniProt P24592)	0.131
LRRCC1 (UniProt Q9C099)	0.257
MAGEA8 (UniProt P43361)	-0.028
MAPK14 (UniProt Q16539)	1.04 (active)
ITPRID2 (UniProt P28290)	-0.213
MAP2K5 (UniProt Q13163)	0.145
LRFN1 (UniProt Q9P244)	-0.038

These targets were tested with C1=CC=C2C(=C1)C3=NNC4=CC=CC(=C43)C2=O in the same assay as above.
Summary of the method: as §1

Target	log2 fold change
MGRN1 isoform 2 (UniProt O60291)	0.073
IGFBP3 isoform 2 (UniProt P17936)	-0.172
MED25 isoform 3 (UniProt Q71SY5)	0.057
MFSD11 (UniProt O43934)	-0.067
MED29 (UniProt Q9NX70)	-0.015
KIZ (UniProt Q2M2Z5)	-0.01
MAPRE3 isoform 2 (UniProt Q9UPY8)	-0.073
MFAP3 (UniProt P55082)	-0.142
IGFBP6 (UniProt P24592)	-0.19
LRRCC1 (UniProt Q9C099)	0.123
MAPK7 (UniProt Q13164)	0.14
MAGEA8 (UniProt P43361)	-0.098
MAPK14 (UniProt Q16539)	0.174
IPP (UniProt Q9Y573)	0.139
KIF13A isoform 4 (UniProt Q9H1H9)	0.021
MFSD12 isoform 3 (UniProt Q6NUT3)	0.024
MAP2K5 (UniProt Q13163)	-0.036
